Shown is part of a subset that was picked to be rich in hits.
CBX7 AlphaScr – blocks human CBX7 binding to H3K27me3 peptide. AlphaScreen His6-CBX7 / biotin-H3K27me3 peptide binding; active compounds read low. normalised signal (fraction of DMSO) (test concentration not listed). hit rate 1.1% among 66,000; in the data active = normalised signal below about 0.5
Target sequence (O95931 whole entry, looked up): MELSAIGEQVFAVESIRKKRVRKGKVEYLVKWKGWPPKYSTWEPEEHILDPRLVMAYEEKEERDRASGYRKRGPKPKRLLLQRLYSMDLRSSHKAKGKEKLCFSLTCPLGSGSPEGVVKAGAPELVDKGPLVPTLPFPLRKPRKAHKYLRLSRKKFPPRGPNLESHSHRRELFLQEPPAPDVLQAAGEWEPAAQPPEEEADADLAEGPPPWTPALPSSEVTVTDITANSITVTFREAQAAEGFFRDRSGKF
* = called active by the depositor; ! = repeats disagree.

SMILES	CBX7 AlphaScr
COc1ccc(-c2ccc(=O)n(CC(=O)Nc3ccccc3OC)n2)cc1	1
CCC(=O)N1CCc2cc(S(=O)(=O)NC(C(=O)NCc3cccc(OC)c3)C(C)C)ccc21 (configuration not stated)	1
CCCCN(CCCC)S(=O)(=O)c1ccc(C(=O)Nc2ccccc2-c2nc3ccccc3[nH]2)cc1	1
Cc1ccccc1Nc1c(-c2ccccc2)nc2cccc(C)n12	1
CCOC(=O)c1cnc2ccc(C)cc2c1Nc1ccc(N(CC)CC)cc1	0.42*
COc1ccc(-c2nnc(NC(=O)c3ccc(S(=O)(=O)N4CCCC4)cc3)o2)c(OC)c1	0.83
CCc1ccc(NC(=O)CSc2nccn2-c2cccc(C)c2)cc1	0.76
CCOC(=O)c1cnc2c(C)cccc2c1Nc1ccc(C(=O)O)cc1	0.97
COCCCNC(=O)c1ccc2c(c1)N(Cc1ccccc1C)C(=O)c1ccccc1S2=O (configuration not stated)	1
c1ccc(Nc2c(-c3ccccn3)nc3ccccn23)cc1	0.24*
CCc1ccc(NS(=O)(=O)c2ccc3[nH]cc(C(=O)NCc4ccccn4)c(=O)c3c2)cc1	1
CCOc1ccc(N2C(=O)CC(N3CCSCC3)C2=O)cc1 (configuration not stated)	1
CCN(CC)C(=O)c1c[nH]c2ccc(S(=O)(=O)N3CCC(C)CC3)cc2c1=O	1.1
O=C(CN1CCN(c2ccccc2)CC1)Nc1c2c(nc3c1CCC3)CCCC2	0.98
CCc1cc(-c2n[nH]c(C)c2Oc2ccccc2)c(O)cc1OC	0.6
CCN(CCCNC(=O)CCn1c(=O)[nH]c2ccccc2c1=O)c1cccc(C)c1	1
COCCN(CCOC)S(=O)(=O)c1ccc(C(=O)Nc2nc(-c3ccc(OC)cc3)cs2)cc1	1
Cc1ccc(C)c(NCC(O)Cn2c(C)c(C)c3ccccc32)c1 (configuration not stated)	0.67
O=C1CCc2cc(S(=O)(=O)N3CCC(C(=O)Nc4cccnc4)CC3)ccc2N1	1
CCC(C(=O)Nc1c2c(nn1-c1ccc(Cl)cc1)CSC2)c1ccccc1 (configuration not stated)	0.97
Cc1ccccc1Nc1c(-c2c[nH]c3ccccc23)nc2ccc(Br)cn12	0.53
O=C(Nc1nnc(-c2cccs2)o1)c1ccc(S(=O)(=O)N2CCCCC2)cc1	0.83
Brc1cccc(-c2nc(-c3ccccc3)c(-c3ccc(Oc4ccccc4)cc3)[nH]2)c1	0.79
Cc1cccc(C)c1Nc1c(-c2ccccn2)nc2ccccn12	0.23*
CCOC(=O)Cc1nnc2c(Nc3ccc(F)cc3)nc3nonc3n12	0.78
SMILES	CBX7 AlphaScr
Cc1ccc(NC(=O)C2c3ccccc3C(=O)N3CCc4ccccc4C23)nc1 (configuration not stated)	0.3*
COc1ccc(Br)cc1CN(CCc1ccc2c(c1)OCO2)Cc1cccnc1	0.51
CCOC(=O)c1[nH]c(=O)[nH]c1CSc1nc(-c2ccccc2)cc(-c2ccccc2)n1	0.85
CCCn1cnc2cc(NCc3cccc(Br)c3)ccc21	0.33*
COc1ccccc1-c1nnc(NC(=O)c2ccc(S(=O)(=O)N3CCOCC3)cc2)o1	0.63
CCNc1ccc(Br)cc1-c1nc2ccccc2n(CC)c1=O	0.27*
COc1ccc(-n2c(-c3ccc(C)cc3)cc3c2CC(C)(C)CC3=O)cc1	0.95
COC(=O)c1c[nH]n2c(NC3CCCC3)c(-c3ccc(C)cc3)nc12	0.5
Cc1cccn2c(Nc3ccc4c(c3)OCCO4)c(-c3ccsc3)nc12	0.93
Cc1cc2ncn(CC(O)COCc3ccccc3)c2cc1C (configuration not stated)	0.051*
O=[N+]([O-])c1ccc(-c2cn(-c3ccccc3NCc3ccccc3)cn2)o1	0.48*
Cc1cc2ncn(CC(O)COC3CCCCC3)c2cc1C (configuration not stated)	0.044*
O=S(=O)(Nc1nc2ccccc2nc1N1CCc2ccccc2C1)c1ccc(Br)cc1	0.4*
Cc1cc(C)cc(NC(=O)CSc2nccn2-c2ccccc2)c1	0.6
Cc1ccc2nsnc2c1NC(=O)c1cc(Cl)ccc1Cl	1
Cc1c(C(=O)Nc2ccc3c(c2)OCCO3)sc2ncn(CC(=O)N3CCCCC3C)c(=O)c12 (configuration not stated)	0.9
Cc1[nH]nc(-c2ccc(O)c(C)c2O)c1Oc1ccccc1	0.64
Cc1ccc2c(c1)-c1c(cnn1CC(=O)Nc1cccnc1)CO2	0.94
COc1cc(Nc2nc(SCC(=O)Nc3cc(C)[nH]n3)nc3ccccc23)cc(OC)c1	1
Cn1c2ccccc2c2c(C(=O)N3CCN(c4ccccc4)CC3)cn(C3CCCCC3)c(=O)c21	0.75
CCN(Cc1ccccc1)S(=O)(=O)c1ccc(C(=O)Nc2nnc(C)o2)cc1	0.0031*
Cc1ccc2c(c1)c1c3n2CCN(CCC(N)=O)C3CCC1 (configuration not stated)	0.97
CCCCCCCCCCCCCCCCCCNC(=O)c1c(-c2ccccc2)noc1C	1.3
COc1ccccc1NC(=O)c1c(NC(=O)c2ccccc2)sc(-c2ccccc2)c1C	1.1
COc1ccc(-n2ccnc2SCC(=O)Nc2ccc(C)c(Cl)c2)cc1	0.47*
CCOc1nnc(-c2ccc(C)c(S(=O)(=O)NCc3cccnc3)c2)c2ccccc12	1
CCOC(=O)c1cnc2cc(C(F)(F)F)ccc2c1N1CCN(c2ccccc2OC)CC1	0.86
COc1cc(C(=O)Nc2ccccn2)cc(OC)c1OC	1.1

Assay outcomes as filed in PubChem BioAssay.
